Among all 340,000 compounds or so, about 1,000 (0.29%) were called active. No stated cut-off is given here; in the data, inconclusive means inhibition above about 29% without an active follow-up result; inactive means below that. A selection follows. Potency and affinity values are given separately.
Target: Genome polyprotein (Dengue virus type 2 (strain 16681-PDK53)) (UniProt P29991)
Test: flavivirus cap methylation enzyme inhibition – biochemical, confirmation dose response, primary screen (AID 588689)
Conditions: Dengue-2 NS5 methyltransferase capping enzyme assay, at 25 µM, stronger effect = higher value
[1] = measured here: pilot screen replicate inhibition

Compound | inhibition | inhibition [1] [%]
O=C(O)c1cnc(-c2ccccc2)nc1Sc1ccc(Cl)cc1Cl | 4.03% (inactive) | 
Cc1cccc(C2=NN(c3ccccc3)[C@@H](C(=O)N3CCOC3=O)[C@@H]2C)c1 | -1.32% (inactive) | 4.88
CCOC(=O)c1cc(=O)nc(N)s1 | -4.03% (inactive) | 
O=C(COc1ccc([N+](=O)[O-])cc1)NCC(c1cccs1)N1CCOCC1 (stereo not drawn) | 4.32% (inactive) | 
CC(C)(C)OC(=O)N1CCC(CC2CC(c3ccccc3)=NO2)(C(=O)O)CC1 (stereo not drawn) | -3.93% (inactive) | 
O=S(=O)(Nc1ccccc1N1CCCCC1)c1ccccc1 | 1.3% (inactive) | 
S=C(Nc1ccc(Br)cc1Cl)N1CCCC1 | -2.6% (inactive) | 
COc1ccc(C2=CC(=O)C[C@H](c3ccc(OC)c(OC)c3)C2)cn1 | -0.4% (inactive) | 
O=C(O)CN1CCN(Cc2cccc(Cl)c2)C1=O | -1.31% (inactive) | 
CC1(C)CC(=O)C(CC2=C(O)CC(C)(C)CC2=O)C(=O)C1 | -33.8% (inactive) | 
CCCC(C1=C(O)CC(C)(C)CC1=O)C1C(=O)CC(C)(C)CC1=O (stereo not drawn) | -11.2% (inactive) | 
CC(C)c1cc(C(=O)NCc2cccnc2)no1 | 1.6% (inactive) | 
O=C(NNc1ccccc1[N+](=O)[O-])Nc1ccccc1 | -1.39% (inactive) | 
COc1cc(NC(=O)CSc2ncnc3sc4c(c23)CCCC4)c(C(=O)O)cc1OC | -3.33% (inactive) | 
CC1CCc2c(sc3ncnc(SCC(=O)Nc4ccc(C(=O)O)cc4)c23)C1 (stereo not drawn) | -4.98% (inactive) | 
COCCNC(=O)C(=O)c1c(-c2ccccc2)[nH]c2ccccc12 | 1.52% (inactive) | 
O=C(Nc1cc(S(=O)(=O)N2CCOCC2)ccc1N1CCCC1)c1ccc2c(c1)S(=O)(=O)c1ccccc1C2=O | -7.41% (inactive) | 
O=C(Nc1ccc(S(=O)(=O)N2CCOCC2)cc1)c1ccc2c(c1)S(=O)(=O)c1ccccc1C2=O | -4.52% (inactive) | 
COCc1nc(-c2cc(Br)ccc2OC)no1 | -4.06% (inactive) | 
CCn1c(O)c(C=Nc2ccccc2)oc1=S | -8.34% (inactive) | 
Cc1nc2ccc(NC(=O)c3ccc([N+](=O)[O-])cc3[N+](=O)[O-])cc2s1 | -5.18% (inactive) | 
Cc1nc2ccc(NC(=O)c3ccc(Cl)c([N+](=O)[O-])c3)cc2s1 | -4.44% (inactive) | 
COc1cccc(NC(=S)N2CCC(c3ccc(C)cc3)C2)c1 (stereo not drawn) | -1.96% (inactive) | 
COc1ccc(CCNC(=O)c2nnn(CC(=O)Nc3c(C)cc(C)cc3C)c2N)cc1OC | -7.1% (inactive) | 

Compound | inhibition | inhibition [1] [%]
COc1ccc(NC(=O)c2ccc(COCC(F)(F)F)cc2)cc1OC | -2.91% (inactive) | 
COc1cc(C(C2C(=O)CC(C)(C)CC2=O)C2C(=O)CC(C)(C)CC2=O)ccc1OC(C)=O | -2.35% (inactive) | 
COc1cc(C(O)C(=O)O)ccc1O (stereo not drawn) | -7.33% (inactive) | 
CCOc1ccc(CC(=O)C2C(=O)CC(C)(C)CC2=O)cc1OCC | -13.1% (inactive) | 
CC1(C)CC(=O)C(C(c2ccccc2F)C2C(=O)CC(C)(C)CC2=O)C(=O)C1 | 22.6% (inactive) | 
COc1ccc(N2C(=O)CC(C)(C)CC2=O)cc1OC | 0% (inactive) | 
COc1cc(NC(=O)c2ccc(COCC(F)(F)F)o2)cc(OC)c1OC | 0% (inactive) | 
O=C(/C=C1\SC(=O)NC1=O)Nc1ccc(F)cc1 | 0% (inactive) | 
Cc1cc(Br)ccc1NC(=O)CNC(=O)CSc1n[nH]c(N)n1 | -4.68% (inactive) | 
O=C(COC(=O)c1cc(Cl)ccc1O)Nc1cc(C(F)(F)F)ccc1N1CCOCC1 | -3.11% (inactive) | 
CCCN1Cc2cccc(C(=O)NCCc3cccc(C)c3)c2C1=O | 3.25% (inactive) | 
COc1cc(C2CC(=O)OC3=C2C(=O)CC(C)(C)C3)cc(OC)c1OC (stereo not drawn) | 2.26% (inactive) | 
COc1cc(NC2=CC(=O)CC(C)(C)C2)cc(OC)c1OC | 1.61% (inactive) | 
CCOc1ccc(S(=O)(=O)NC(C)(C)C)cc1-c1nc2c(C(C)(C)C)nn(C)c2c(=O)[nH]1 | -2.73% (inactive) | 
Cc1cc[n+](-c2ccccc2)c2ccccc12 | -10.7% (inactive) | 
O=C(CSCc1c(F)cccc1Cl)NCc1ccco1 | -1.37% (inactive) | 
CCN(CC)S(=O)(=O)c1ccc(C(=O)NCC2CCCCC2)cc1 | 2.49% (inactive) | 
O=C(Nc1ccc(F)cc1)c1cc2cc(Cl)ccc2[nH]1 | 1.32% (inactive) | 
COc1ccc(-c2ccc(SCC(=O)N3CC(=O)Nc4ccccc43)nn2)cc1 | -4.15% (inactive) | 
CCn1cc(/C=C/C(=O)NCc2c(C)nn(C)c2C)cn1 | -7.26% (inactive) | 
C(=N\n1cnnc1)/c1cccc(OCCOc2ccccc2)c1 | -9.55% (inactive) | 
COc1ccccc1OCCCOc1cccc(/C=C2\SC(=O)NC2=O)c1 | -1.96% (inactive) | 6.37
O=C1NC(=S)S/C1=C\c1ccc2ccccc2c1 | -15.5% (inactive) | 
O=C1NC(=S)N/C1=C/c1ccc2ccccc2c1 | 5.93% (inactive) | 2.73

Compound | inhibition | inhibition [1] [%]
O=C1NC(=O)/C(=C/c2cccc(O)c2)N1 | 1.96% (inactive) | 
Cc1ccc(OCCN2C(=O)c3ccccc3C2=O)c(C)c1 | 1.61% (inactive) | 
CNC(=O)NC(=O)CSc1nc2cc(C(=O)OC)ccc2c(=O)n1-c1ccccc1 | -2.77% (inactive) | 
COc1ccc2nc(C)cc(SCC(NC(C)=O)C(=O)OC(C)C)c2c1 (stereo not drawn) | 0.78% (inactive) | 
COc1ccccc1C(=O)Nc1ncc2c(n1)CC(c1ccco1)CC2=O (stereo not drawn) | -1.36% (inactive) | 
O=C(NCc1ccccn1)c1cc(S(=O)(=O)N2CCCCCC2)ccc1Cl | 1.3% (inactive) | 
COc1cc(C(=O)O/N=C2\C=CC(=O)C(C)=C2)cc(OC)c1OC | -39% (inactive) | 
Oc1ccc(/C=N/N2CCN(C3c4ccccc4-c4ccccc43)CC2)cc1 | -2.06% (inactive) | 
COc1ccc(OC)c2c1CCC2=O | 0% (inactive) | 
COc1ccc(N)c2c1C(=O)c1ccccc1C2=O | -1.95% (inactive) | 
CCOc1ccc(S(=O)(=O)N2CCCCC2)cc1NC(=O)C1COc2ccccc2O1 (stereo not drawn) | 1.45% (inactive) | 
O=C(NCc1ccccc1)c1cnc(Cl)c(Cl)c1 | -7.44% (inactive) | 
COC(=O)c1ccc(COc2cccnc2[N+](=O)[O-])cc1 | 0% (inactive) | 
O=C(N/N=C/c1cccc(Cl)c1)C1CCCC1 | 0% (inactive) | 
O=C(Nc1ccccc1C(=O)O)c1cccc(S(=O)(=O)Nc2ccc(Br)cc2)c1 | 22.4% (inactive) | 
Cc1ccc(C(=O)Nc2ccccc2C(=O)O)cc1S(=O)(=O)Nc1ccccc1 | 3.97% (inactive) | 
O=C(Nc1ccccc1C(=O)O)c1cccc(F)c1 | 3.35% (inactive) | 
Cc1ccc(C(=O)Nc2ccc(O)cc2C(=O)O)cc1 | -8.03% (inactive) | 
O=C(Nc1ccccc1C(=O)Nc1ccccc1C(=O)O)c1ccccc1 | 2.59% (inactive) | 
O=C(Nc1ccccc1C(=O)O)c1ccccc1 | -0.69% (inactive) | 
CC(=O)Nc1cccc(C(=O)Nc2ccccc2C(=O)O)c1 | 3.9% (inactive) | 
Cc1cccc(C(=O)Nc2ccc(O)cc2C(=O)O)c1 | 14.3% (inactive) | 
Cc1cccc(N(CC(O)CN2CCOCC2)S(=O)(=O)c2ccccc2)c1 (stereo not drawn) | 0% (inactive) | 
Cc1cc(-c2ccccc2N)n[nH]1 | -5.29% (inactive) | 

Compound | inhibition | inhibition [1] [%]
CCN(C(=O)COC(=O)c1ccccc1NCCO)c1cccc2ccccc12 | 6.52% (inactive) | 
COc1ccc(NC(=O)c2ccc(-c3ccccc3C(F)(F)F)o2)cc1 | -7.03% (inactive) | 
COc1cc(C2c3cc4c(cc3OC(NCCc3ccccc3)C2C)OCO4)cc(OC)c1OC (stereo not drawn) | -4.03% (inactive) | 
COc1ccc(S(N)(=O)=O)cc1C(=O)OCC(=O)Nc1sccc1C#N | -21% (inactive) | 
COc1ccccc1N(CC(=O)NCCSc1ccccc1)S(=O)(=O)c1ccccc1 | -5.79% (inactive) | 
O=C(CSc1ncn[nH]1)N1N=C2/C(=C/c3ccco3)CCCC2C1c1ccco1 (stereo not drawn) | -4.57% (inactive) | 
Cc1ccccc1C(=O)Nc1nnc(SC(C)C)s1 | -3.88% (inactive) | 
Cc1ccc(-n2nc3c(=O)n(CC(=O)NCCCc4ccccc4)nc(C)c3c2C)cc1 | -3.57% (inactive) | 
CC(C)(C)OC(=O)N1CCCC(C(=O)CC#N)C1 (stereo not drawn) | -13.4% (inactive) | 
CC1/C(=N/O)CC(c2ccccc2)NC1c1ccccc1 (stereo not drawn) | 3.42% (inactive) | 
COCCNc1nc(NCc2ccccc2)c2cnn(C)c2n1 | -7.24% (inactive) | 
CN(C)CCCN1CC(=O)N2[C@@H](Cc3c([nH]c4ccccc34)C2(C)C)C1=O | 5.89% (inactive) | 
COc1ccc(CCC(=O)Nc2sc(C(=O)N(C)C)c(C)c2C#N)cc1 | 2.58% (inactive) | 
Cc1ccc(Nc2ccc(C(=O)O)cc2[N+](=O)[O-])cc1 | 17% (inactive) | 
COc1ccc(Nc2ccc(C(=O)O)cc2[N+](=O)[O-])cc1 | 3.64% (inactive) | 
COc1ccc(C(C)=O)cc1COC(=O)CNC(=O)C1CCCCC1 | 10.9% (inactive) | 
Cc1cccc(-c2nnc(SCC3CNC(=O)O3)n2-c2ccc(Cl)cc2)c1 (stereo not drawn) | -12.5% (inactive) | 
Cc1sc(NC(=O)C2C3CCC(C3)C2C(=O)O)c(C(N)=O)c1-c1ccc(C(C)(C)C)cc1 (stereo not drawn) | 7.13% (inactive) | 
Cc1sc(NC(=O)C2C3C=CC(C3)C2C(=O)O)c(C(N)=O)c1-c1ccc(C(C)C)cc1 (stereo not drawn) | -5.14% (inactive) | 
Cc1sc(NC(=O)C2CCCCC2C(=O)O)c(C(N)=O)c1-c1ccccc1 (stereo not drawn) | -2.08% (inactive) | 
CC(C)=C1C2CCC1C(C(=O)Nc1sc(C)c(-c3ccc(C(C)C)cc3)c1C(N)=O)C2C(=O)O (stereo not drawn) | 2.89% (inactive) | 
COc1ccc(NC(=O)CN2CCN(S(=O)(=O)N(C)C)CC2)cc1 | 2.61% (inactive) | 3.63

Reference: PubChem BioAssay AID588689 (Southern Research Specialized Biocontainment Screening …, 2011)
